# From article PMC11062922 (Nature Chemical Biology, 2023)
# Where two headings read alike, the source gives them in different places.
# Columns and labels:
# AAK1 = system: AAK1; parameters: species or system human, MV4-11 + K-562 + COLO205 + SK-N-BE2 + OVCAR-8; conditions: read-out: apparent Kd, n = 1
# CLK1 = system: CLK1; parameters: species or system human, MV4-11 + K-562 + COLO205 + SK-N-BE2 + OVCAR-8; conditions: read-out: apparent Kd, compound concentrations: 100 nM and 1000 nM (sheet 'Samples'), n = 1
# GAK = system: GAK; parameters: species or system human, MV4-11 + K-562 + COLO205 + SK-N-BE2 + OVCAR-8; conditions: read-out: apparent Kd, n = 1
# GSK3A = system: GSK3A; parameters: species or system human, MV4-11 + K-562 + COLO205 + SK-N-BE2 + OVCAR-8; conditions: read-out: apparent Kd, n = 1
# GSK3B = system: GSK3B; parameters: species or system human, MV4-11 + K-562 + COLO205 + SK-N-BE2 + OVCAR-8; conditions: read-out: apparent Kd, compound concentrations: 100 nM and 1000 nM (sheet 'Samples'), n = 1
# PRKAG1 = system: PRKAG1; parameters: species or system human, MV4-11 + K-562 + COLO205 + SK-N-BE2 + OVCAR-8; conditions: read-out: apparent Kd, n = 1
# Q6ZSR9 = Q6ZSR9 (human, UniProt Q6ZSR9); parameters: species or system MV4-11 + K-562 + COLO205 + SK-N-BE2 + OVCAR-8; conditions: read-out: apparent Kd, n = 1
# Sequence of Q6ZSR9 (Q6ZSR9 whole entry, looked up): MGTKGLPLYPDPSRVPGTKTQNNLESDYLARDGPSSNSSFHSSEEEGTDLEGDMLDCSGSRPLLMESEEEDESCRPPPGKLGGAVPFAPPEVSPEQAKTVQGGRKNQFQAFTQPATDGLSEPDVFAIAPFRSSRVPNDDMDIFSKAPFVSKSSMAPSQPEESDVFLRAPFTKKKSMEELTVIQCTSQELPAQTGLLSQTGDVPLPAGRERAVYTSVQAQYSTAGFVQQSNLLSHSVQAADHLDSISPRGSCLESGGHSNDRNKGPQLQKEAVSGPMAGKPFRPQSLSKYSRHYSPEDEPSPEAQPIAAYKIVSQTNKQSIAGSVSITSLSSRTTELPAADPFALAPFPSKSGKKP
# CLK4 = system: CLK4; parameters: species or system human, MV4-11 + K-562 + COLO205 + SK-N-BE2 + OVCAR-8; conditions: read-out: apparent Kd, n = 1
# CSNK2A1;CSNK2A3 = system: CSNK2A1;CSNK2A3; parameters: species or system human, MV4-11 + K-562 + COLO205 + SK-N-BE2 + OVCAR-8; conditions: read-out: apparent Kd, n = 1
# CSNK2A2 = system: CSNK2A2; parameters: species or system human, MV4-11 + K-562 + COLO205 + SK-N-BE2 + OVCAR-8; conditions: read-out: apparent Kd, n = 1
# BMP2K = system: BMP2K; parameters: species or system human, MV4-11 + K-562 + COLO205 + SK-N-BE2 + OVCAR-8; conditions: read-out: apparent Kd, n = 1
# FLT4 = system: FLT4; parameters: species or system human, MV4-11 + K-562 + COLO205 + SK-N-BE2 + OVCAR-8; conditions: read-out: apparent Kd; compound concentrations:100 nM and 1000 nM (sheet 'Samples'); n = 1
# MELK = system: MELK; parameters: species or system human, MV4-11 + K-562 + COLO205 + SK-N-BE2 + OVCAR-8; conditions: read-out: apparent Kd; compound concentrations:100 nM and 1000 nM (sheet 'Samples'); n = 1
# NUAK1 = system: NUAK1; parameters: species or system human, MV4-11 + K-562 + COLO205 + SK-N-BE2 + OVCAR-8; conditions: read-out: apparent Kd; compound concentrations:100 nM and 1000 nM (sheet 'Samples'); n = 1
# PAK4 = system: PAK4; parameters: species or system human, MV4-11 + K-562 + COLO205 + SK-N-BE2 + OVCAR-8; conditions: read-out: apparent Kd; compound concentrations:100 nM and 1000 nM (sheet 'Samples'); n = 1
# PKN1 = system: PKN1; parameters: species or system human, MV4-11 + K-562 + COLO205 + SK-N-BE2 + OVCAR-8; conditions: read-out: apparent Kd, n = 1
# RET = system: RET; parameters: species or system human, MV4-11 + K-562 + COLO205 + SK-N-BE2 + OVCAR-8; conditions: read-out: apparent Kd; compound concentrations:100 nM and 1000 nM (sheet 'Samples'); n = 1
# SIK2 = system: SIK2; parameters: species or system human, MV4-11 + K-562 + COLO205 + SK-N-BE2 + OVCAR-8; conditions: read-out: apparent Kd; compound concentrations:100 nM and 1000 nM (sheet 'Samples'); n = 1
# PKN3 = system: PKN3; parameters: species or system human, MV4-11 + K-562 + COLO205 + SK-N-BE2 + OVCAR-8; conditions: read-out: apparent Kd; compound concentrations:100 nM and 1000 nM (sheet 'Samples'); n = 1
# [1] = compound concentrations:100 nM and 1000 nM (sheet 'Samples')
structure (smiles),measurement,setting,value
Cn1cc(C2=C(c3ccc(OC[C@@H](O)CO)cc3)C(=O)NC2=O)c2ccccc21 [RO3208546-000],potency estimated from few doses,"AAK1; compound concentrations: 100 nM and 1000 nM (sheet 'Samples'), CATDS: 3.6946772477140302E-2",1320 nM
same,potency estimated from few doses,CLK1; CATDS: 3.5256752059163503E-2,1510 nM
same,potency estimated from few doses,"GAK; compound concentrations: 100 nM and 1000 nM (sheet 'Samples'), CATDS: 4.3278259075416499E-2",885 nM
same,potency estimated from few doses,"GSK3A; compound concentrations: 100 nM and 1000 nM (sheet 'Samples'), CATDS: 5.7986352312034098E-2",489 nM
same,potency estimated from few doses,GSK3B; CATDS: 4.5953894166210499E-2,774 nM
same,potency estimated from few doses,"PRKAG1; compound concentrations: 100 nM and 1000 nM (sheet 'Samples'), CATDS: 4.3402383935848998E-2",879 nM
same,potency estimated from few doses,"Q6ZSR9; compound concentrations: 100 nM and 1000 nM (sheet 'Samples'), CATDS: 3.3781584093652402E-2",1720 nM
O=C1N=C(NCc2ccccc2Br)S/C1=C\c1ccc2ncccc2c1 [RO4506918-000],potency estimated from few doses,"AAK1; compound concentrations: 100 nM and 1000 nM (sheet 'Samples'), CATDS: 8.9232255617264805E-2",910 nM
same,potency estimated from few doses,CLK1; CATDS: 0.17031966096866,202 nM
same,potency estimated from few doses,"CLK4; compound concentrations: 100 nM and 1000 nM (sheet 'Samples'), CATDS: 0.31130162986837101",76.5 nM
same,potency estimated from few doses,"CSNK2A1;CSNK2A3; compound concentrations: 100 nM and 1000 nM (sheet 'Samples'), CATDS: 0.124108593087182",383 nM
same,potency estimated from few doses,"CSNK2A2; compound concentrations: 100 nM and 1000 nM (sheet 'Samples'), CATDS: 0.192604305943326",162 nM
same,potency estimated from few doses,"Q6ZSR9; compound concentrations: 100 nM and 1000 nM (sheet 'Samples'), CATDS: 9.2903146742856602E-2",804 nM
NS(=O)(=O)c1ccc(N/N=C2\C(=O)Nc3ccc4ncccc4c32)cc1 [GW305178X],potency estimated from few doses,"AAK1; compound concentrations: 100 nM and 1000 nM (sheet 'Samples'), CATDS: 4.5052292202984998E-2",1340 nM
same,potency estimated from few doses,"BMP2K; compound concentrations: 100 nM and 1000 nM (sheet 'Samples'), CATDS: 4.3500032535549099E-2",1510 nM
same,potency estimated from few doses,"CSNK2A1;CSNK2A3; compound concentrations: 100 nM and 1000 nM (sheet 'Samples'), CATDS: 3.8490357435000497E-2",2360 nM
same,potency estimated from few doses,"CSNK2A2; compound concentrations: 100 nM and 1000 nM (sheet 'Samples'), CATDS: 4.2211322900730999E-2",1670 nM
same,potency estimated from few doses,"Q6ZSR9; compound concentrations: 100 nM and 1000 nM (sheet 'Samples'), CATDS: 4.4355829104281E-2",1410 nM
COc1cc[nH]c1/C=C1\C(=O)Nc2ccc(F)c(C#C[C@@H](O)[C@@H](N)[C@@H](C)O)c21 [RO0283120-000],potency estimated from few doses,AAK1; [1],171 nM
same,potency estimated from few doses,BMP2K; [1],84.3 nM
same,potency estimated from few doses,CLK4; [1],1360 nM
same,potency estimated from few doses,CSNK2A1;CSNK2A3; [1],750 nM
same,potency estimated from few doses,CSNK2A2; [1],497 nM
same,potency estimated from few doses,FLT4,1670 nM
same,potency estimated from few doses,GAK; [1],868 nM
same,potency estimated from few doses,MELK,679 nM
same,potency estimated from few doses,NUAK1,20.3 nM
same,potency estimated from few doses,PAK4,350 nM
same,potency estimated from few doses,PKN1; [1],959 nM
same,potency estimated from few doses,PRKAG1; [1],821 nM
same,potency estimated from few doses,Q6ZSR9; [1],208 nM
same,potency estimated from few doses,RET,117 nM
same,potency estimated from few doses,SIK2,878 nM
CNCC1CCn2c(c(C3=C(c4cn(C)c5ccccc45)C(=O)NC3=O)c3ccccc32)C1 (stereo not drawn) [RO0318676-000],potency estimated from few doses,"AAK1; compound concentrations: 100 nM and 1000 nM (sheet 'Samples'), CATDS: 2.7439250549300399E-2",1910 nM
same,potency estimated from few doses,"GAK; compound concentrations: 100 nM and 1000 nM (sheet 'Samples'), CATDS: 3.3618066019117501E-2",961 nM
same,potency estimated from few doses,"GSK3A; compound concentrations: 100 nM and 1000 nM (sheet 'Samples'), CATDS: 6.7317846208259105E-2",171 nM
same,potency estimated from few doses,GSK3B; CATDS: 7.2494529815898601E-2,146 nM
same,potency estimated from few doses,"PKN1; compound concentrations: 100 nM and 1000 nM (sheet 'Samples'), CATDS: 2.8488431691069401E-2",1650 nM
same,potency estimated from few doses,"PRKAG1; compound concentrations: 100 nM and 1000 nM (sheet 'Samples'), CATDS: 3.0243229141785101E-2",1340 nM
same,potency estimated from few doses,"Q6ZSR9; compound concentrations: 100 nM and 1000 nM (sheet 'Samples'), CATDS: 2.7484619244742201E-2",1890 nM
O=C1N=C(N[C@@H](CO)Cc2ccccc2)S/C1=C\c1ccc2ncccc2c1 [RO4509200-000],potency estimated from few doses,"AAK1; compound concentrations: 100 nM and 1000 nM (sheet 'Samples'), CATDS: 0.15010438596183701",551 nM
same,potency estimated from few doses,"BMP2K; compound concentrations: 100 nM and 1000 nM (sheet 'Samples'), CATDS: 0.102719601142922",1460 nM
same,potency estimated from few doses,CLK1; CATDS: 0.20013343303713499,329 nM
same,potency estimated from few doses,"CLK4; compound concentrations: 100 nM and 1000 nM (sheet 'Samples'), CATDS: 0.162916549975684",470 nM
same,potency estimated from few doses,"Q6ZSR9; compound concentrations: 100 nM and 1000 nM (sheet 'Samples'), CATDS: 0.142532878113064",613 nM
O=C1N=C(NCCc2ccccc2Cl)S/C1=C\c1ccc2ncccc2c1 [RO4498484-000],potency estimated from few doses,"AAK1; compound concentrations: 100 nM and 1000 nM (sheet 'Samples'), CATDS: 7.0672381673146406E-2",1000 nM
same,potency estimated from few doses,CLK1; CATDS: 0.163722912511999,151 nM
same,potency estimated from few doses,"CLK4; compound concentrations: 100 nM and 1000 nM (sheet 'Samples'), CATDS: 0.193469538942661",114 nM
same,potency estimated from few doses,"CSNK2A1;CSNK2A3; compound concentrations: 100 nM and 1000 nM (sheet 'Samples'), CATDS: 0.166165421111277",147 nM
same,potency estimated from few doses,"CSNK2A2; compound concentrations: 100 nM and 1000 nM (sheet 'Samples'), CATDS: 0.20425555691522501",105 nM
same,potency estimated from few doses,"GAK; compound concentrations: 100 nM and 1000 nM (sheet 'Samples'), CATDS: 6.92626012786898E-2",1060 nM
same,potency estimated from few doses,"Q6ZSR9; compound concentrations: 100 nM and 1000 nM (sheet 'Samples'), CATDS: 7.2207205601376195E-2",937 nM
NS(=O)(=O)c1ccc(N/N=C2\C(=O)Nc3ccc(-c4cnco4)cc32)cc1 [GW276655_KCGS],potency estimated from few doses,AAK1; [1],1180 nM
same,potency estimated from few doses,BMP2K; [1],518 nM
same,potency estimated from few doses,Q6ZSR9; [1],782 nM
CCn1c(-c2nonc2N)nc2cncc(C(=O)N3CC[C@H](N)C3)c21.Cl [SB-772077-B],potency estimated from few doses,AAK1; [1],1700 nM
same,potency estimated from few doses,GSK3A; [1],1100 nM
same,potency estimated from few doses,PKN1; [1],484 nM
same,potency estimated from few doses,PKN3,1710 nM
same,potency estimated from few doses,Q6ZSR9; [1],1880 nM
